Source: PubChem BioAssay (Tox21)
Values joined by “and” are separate entries in the source; they are usually repeats but may differ in a detail not shown here. Identical values can stand only once. Records with an inconclusive call do not appear. Active and inactive are the calls of the source. Unless noted, calls follow the shape of the dose curve; as a rule, active = well fitted curve in the direction sought with a large enough effect in the repeat runs; inconclusive = weak or mixed curves; inactive = no such curve, though single readings can be large; an effect the other way counts as inactive or inconclusive.

What was measured:
[1] = qHTS assay to identify small molecule antagonists of the vitamin D receptor (VDR) signaling pathway - cell viability counter screen (AID 743225); also: nearly all actives have a fitted effect of over 50% in size
Method in brief: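 Cells (VDR-UAS-bla HEK 293T) are plated, rested 4 h at 37C, dosed with compound and 3 nM final 1-alpha,25-dihydroxy vitamin D3, and incubated 16 h. Viability is taken from CellTiter-Glo luminescence in the reporter wells.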

[2] = qHTS assay to identify small molecule agonists of the NFkB signaling pathway (AID 1159509; active = well fitted curve in the direction sought with a large enough effect in the signal ratio in the repeat runs, not every such curve was filed as active; the % refers to the signal ratio)
Method in brief: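 NFkB-bla ME-180 cells carry a beta-lactamase reporter under an NF-kB response element. They were plated overnight, then exposed to compounds for 5 h at 37 C. Read-out is LiveBLAzer FRET after 1.5 hr at room temperature (405 nm excitation; 460/530 nm emission).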

[3] = qHTS assay to identify small molecule agonists of the NFkB signaling pathway - cell viability counter screen (AID 1159515; calls by dose curve; also: nearly all actives have a fitted effect of over 55% in size)
Method in brief: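 NFkB-bla ME-180 cells, 2,000/well, were plated overnight at 37 C, 5% CO2, then exposed to compounds in DMSO for 5 hr. After the bla FRET read, CellTiter-Glo was added to the same wells; luminescence was read after 30 min at room temperature.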

[4] = qHTS assay to identify small molecule agonists of the endoplasmic reticulum stress response signaling pathway - cell viability counter screen (AID 1159517; calls by dose curve; also: nearly all actives have a fitted effect of over 50% in size)
Method in brief: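 ESRE-bla HeLa cells, 1,500 per well, seeded overnight then treated with compounds for 5 hr at 37 C. After the beta-lactamase read, viability in the same wells is measured by CellTiter-Glo luminescence after 30 min at room temperature.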

[5] = qHTS assay to identify small molecule antagonists of the retinoid-related orphan receptor gamma (ROR-gamma) signaling pathway - cell viability counter screen (AID 1159520); also: nearly all actives have a fitted effect of over 50% in size
Method in brief: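 Tet-on ROR gamma CHO cells were given compounds for 2 hr, then doxycycline hyclate at 1 uM final, and incubated 16 hr at 37 C. Viability was measured as ATP content by CellTiter-Glo luminescence.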

[6] = qHTS assay to identify small molecule agonists of the AP-1 signaling pathway - cell viability counter screen (AID 1159525; calls by dose curve; also: nearly all actives have a fitted effect of over 55% in size)
Method in brief: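 AP-1-bla ME-180 cells in Opti-MEM with 0.5% dialyzed FBS, compound exposure 5 h at 37 C in 15-point titration. Viability read in the same wells as ATP content by CellTiter-Glo luminescence, normalised to tetra-n-octylammonium bromide and DMSO controls.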

[7] = qHTS assay to identify small molecule agonists of the AP-1 signaling pathway (AID 1159526; calls by dose curve)
[8] = molecular target: Retinoic acid receptor RXR-alpha (Homo sapiens) (UniProt P19793); assay: qHTS assay to identify small molecule agonists of the RXR signaling pathway (AID 1159527; calls by dose curve; also: nearly all actives have a fitted effect of over 35% in size)
Method in brief: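 qHTS of the Tox21 10K library in GeneBLAzer RXR-alpha HEK 293T cells carrying a beta-lactamase reporter […]; 16 hr treatment, 9-cis retinoic acid as agonist control, FRET read-out.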

[9] = qHTS assay to identify small molecule agonists of the RXR signaling pathway - cell viability counter screen (AID 1159529); also: nearly all actives have a fitted effect of over 50% in size
Method in brief: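 Cell viability is measured by CellTiter-Glo luminescence, 30 min at room temperature, in wells already read for beta-lactamase. Engineered HEK 293T cells (RXR-alpha-UAS-bla) are dosed 16 hr at 37 C. Tetraoctyl ammonium bromide serves as positive control.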

[10] = qHTS assay to identify small molecule antagonists of the retinoid acid receptor (RAR) signaling pathway - cell viability counter screen (AID 1159551); also: nearly all actives have a fitted effect of over 35% in size
Method in brief: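 C3RL4 cells were seeded overnight at 37 C, then treated with compounds plus 1 uM (final) retinol for 6 h at 37 C. Viability was read as ATP by CellTiter-Glo luminescence after 30 min at room temperature.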

[11] = qHTS assay to identify small molecule antagonists of the retinoic acid receptor (RAR) signaling pathway (AID 1159552; also: nearly all actives have a fitted effect of over 50% in size)
Method in brief: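 Quantitative HTS in C3RL4 RARE-luciferase reporter cells. Compounds were added with 1 uM (final) retinol; luminescence was read after 6 hr.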

[12] = qHTS assay to identify small molecule antagonists of the estrogen related receptor (ERR) signaling pathway from Tox21 library - cell viability counter screen (AID 1224834); also: nearly all actives have a fitted effect of over 30% in size
Method in brief: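 ERR reporter cells were plated 6 h before compound addition, then exposed to test compounds in DMSO for 17.5 h at 37 C. Viability was read as CellTiter-Fluor fluorescence after a 30-minute incubation at 37 C.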

[13] = molecular target: Luciferin 4-monooxygenase (Photinus pyralis) (UniProt P08659); assay: qHTS assay to identify small molecule inhibitors of firefly luciferase (AID 1224835); also: nearly all actives have a fitted effect of over 25% in size; also: potency is read from the fitted curve at half-maximal effect
Method in brief: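 Biochemical qHTS: compounds run as interplate titrations against purified firefly enzyme, with D-luciferin and ATP each at its KM concentration. Light output recorded by CCD imaging.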

[14] = qHTS assay to identify small molecule antagonists of the constitutive androstane receptor (CAR) signaling pathway - cell viability counter screen (AID 1224837); also: nearly all actives have a fitted effect of over 45% in size
Method in brief: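 HepG2 cells stably expressing hCAR and a CYP2B6-2.2kb reporter were plated and pre-incubated 4 hr at 37 C/5% CO2, then given compounds at 15 concentrations plus 50 nM CITCO (final). After 23 hr, viability was read by CellTiter-Fluor fluorescence.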

[15] = molecular target: Nuclear receptor ROR-gamma (Homo sapiens) (UniProt P51449); assay: qHTS assay to identify small molecule antagonists of the retinoid-related orphan receptor gamma (ROR-gamma) signaling pathway (AID 1159521)
Method in brief: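 RORγ antagonism is scored from reduced reporter luminescence in Tet-on CHO cells. Induction used 1 uM final doxycycline hyclate for 16 h at 37 C, following a 2 h compound exposure.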

[16] = qHTS assay to identify small molecule agonists of the endoplasmic reticulum stress response signaling pathway (AID 1159516; active = well fitted activation curve with a large enough effect in the signal ratio in the repeat runs, not every such curve was filed as active; the % refers to the signal ratio)
Method in brief: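 CellSensor ESRE-bla HeLa cells, carrying a beta-lactamase reporter driven by the ER stress response element, were plated overnight and exposed to compounds for 5 hr at 37 C. Reporter activity was read as FRET substrate fluorescence after 2 hr at room temperature.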

[17] = qHTS assay to identify small molecule agonists of the retinoic acid receptor (RAR) signaling pathway (AID 1159553); conditions: C3RL4 RARE luciferase reporter, agonist, 6 h; activation: at 73.3 µM (top of the series) unless noted
Method in brief: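 C3RL4 cells carrying a RARE luciferase reporter were plated overnight at 37 C, then exposed to compounds in DMSO for 6 hr at 37 C and 5% CO2. Luminescence was read 30 min after luciferase reagent addition at room temperature.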

[18] = qHTS assay to identify small molecule agonists of the constitutive androstane receptor (CAR) signaling pathway - cell viability counter screen (AID 1224836); also: nearly all actives have a fitted effect of over 45% in size
Method in brief: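 Counter screen multiplexed with the CAR reporter readout: HepG2 cells co-transfected with hCAR and the CYP2B6-2.2kb construct receive a 15-concentration compound series and 0.75 uM PK11195 (final), then CellTiter-Fluor fluorescence is read after 23 h.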

Measured: Potency

Chain of Luciferin 4-monooxygenase (Photinus pyralis) (P08659 whole entry, looked up): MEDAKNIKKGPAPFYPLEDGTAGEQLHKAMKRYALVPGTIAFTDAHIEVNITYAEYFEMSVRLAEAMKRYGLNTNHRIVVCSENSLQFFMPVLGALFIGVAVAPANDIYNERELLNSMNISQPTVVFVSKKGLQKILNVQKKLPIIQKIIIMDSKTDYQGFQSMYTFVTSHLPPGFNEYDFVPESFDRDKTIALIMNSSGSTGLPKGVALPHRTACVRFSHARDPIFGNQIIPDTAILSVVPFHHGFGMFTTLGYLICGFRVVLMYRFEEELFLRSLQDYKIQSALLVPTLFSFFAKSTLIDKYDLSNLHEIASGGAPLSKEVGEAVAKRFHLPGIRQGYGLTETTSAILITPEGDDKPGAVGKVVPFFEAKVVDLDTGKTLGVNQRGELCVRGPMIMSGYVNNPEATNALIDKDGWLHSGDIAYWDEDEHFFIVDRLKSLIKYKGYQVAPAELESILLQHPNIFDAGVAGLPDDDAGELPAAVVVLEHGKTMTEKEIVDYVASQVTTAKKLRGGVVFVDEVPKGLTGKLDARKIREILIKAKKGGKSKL
Chain of Retinoic acid receptor RXR-alpha (Homo sapiens) (P19793 whole entry, looked up): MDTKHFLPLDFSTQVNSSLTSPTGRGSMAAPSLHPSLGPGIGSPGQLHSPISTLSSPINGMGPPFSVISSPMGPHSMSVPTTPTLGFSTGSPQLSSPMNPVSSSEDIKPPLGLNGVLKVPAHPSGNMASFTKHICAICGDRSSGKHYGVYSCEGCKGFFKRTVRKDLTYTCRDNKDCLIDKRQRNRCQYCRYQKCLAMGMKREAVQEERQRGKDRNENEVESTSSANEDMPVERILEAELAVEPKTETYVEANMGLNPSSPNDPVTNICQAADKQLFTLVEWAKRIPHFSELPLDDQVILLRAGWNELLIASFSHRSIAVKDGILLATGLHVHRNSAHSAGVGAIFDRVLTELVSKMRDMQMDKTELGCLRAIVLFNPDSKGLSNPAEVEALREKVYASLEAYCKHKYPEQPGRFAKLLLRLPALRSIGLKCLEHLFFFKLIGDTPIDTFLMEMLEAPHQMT

CCCCCCCCCl
not listed: [15] | [16] | [17] | [18]
inactive: all other assays above

COC(=O)c1ccccc1N
not listed: [8] | [11] | [16] | [17] | [18]
inactive: all other assays above

CCN(CC)c1ccccc1
not listed: [11] | [16] | [17] | [18]
inactive: all other assays above

O=[N+]([O-])c1ccc([As](=O)(O)O)cc1
not listed: [10] | [15]
inactive: all other assays above

Oc1ccccc1Cl
not listed: [10] | [11] | [15] | [17] | [18]
inactive: all other assays above

O=S(=O)(c1ccc(O)cc1)c1ccc(O)cc1
not listed: [15] | [16] | [18]
inactive: all other assays above

CC(C)OC(=O)Nc1cccc(Cl)c1
active: [13] 31.3 µM and 35.6 µM
not listed: [7] | [17]
inactive: all other assays above

CCc1cccc(C)c1N(C(=O)CCl)C(C)COC (centres undefined)
not listed: [15] | [17]
inactive: all other assays above

CCCN(CCC)N=O
not listed: [16]
inactive: all other assays above
